This is a sample that favours compounds with a hit; in the whole collection about 4.2% have one here.
hcDAF12 agonist: H. contortus DAF-12 nuclear receptor activators, primary screen, cell-based, luminescence, HEK293, lit1-tk-luc reporter; HEK293 hcDAF-12 lit1-tk-luc reporter; 0% DMSO, 100% Δ7-dafachronic acid; activation, % at 6.8 µM; 370,000 tested, 1.4% active;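 active = activation above the mean of all tested compounds plus 3 SD, cut at about 5.5% in these data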;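 also: 100% = response to 3 µM Δ7-dafachronic acid high control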
ssDAF-12 act: S. stercoralis DAF-12 nuclear receptor activators, primary screen, cell-based, luminescence, HEK293, GRIP1 co-expression, lit1-tk-luc; 370,000 tested, 1% active; AID 652126, 2013; Nuclear hormone receptor DAF-12 (Strongyloides stercoralis); activation, % at 6.8 µM; HEK293 ssDAF-12/GRIP1 lit1-tk-luc reporter; % of 3 µM dafachronic acid response;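 active = activation above the mean over all tested compounds plus 3 SD, cut at about 0.9% in these data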;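 also: 0% = DMSO-only wells and 100% = 3 µM delta7-dafachronic acid wells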
DAX1 StAR inh: DAX1 (NR0B1) inhibitors on StAR promoter, primary screen, cell-based, luminescence, SF-1 (NR5A1), full-length DAX-1; HEK293T StAR-luciferase reporter, SF-1/DAX-1 repression relief; inhibition, % at 6.8 µM; 370,000 tested, 1.1% active;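 active = inhibition above the mean over all tested compounds plus 3 SD, cut at about 3.6% in these data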;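 also: 0% = DAX-1 cells with DMSO and 100% = cells lacking DAX-1 with DMSO; higher inhibition means more luminescence from relief of DAX-1 repression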
Wnt bcat act: Wnt/beta-catenin pathway activators, primary screen, cell-based, plate reader, single point; Wnt/beta-catenin reporter cell assay, activator; activation, % at 9.35 µM; 300,000 tested, 1.2% active; AID 743398, 2014; in the data active = activation above about 30%, passing the limit was not always enough;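 also: 0% = neutral control wells and 100% = positive control wells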
hgDAF-12 ag: H. glycines DAF-12 receptor agonists, primary screen, cell-based, luminescence, HEK293, GAL4 fusion, UAS-luciferase; Nuclear hormone receptor DAF-12 (Heterodera glycines), GAL4 fusion; HEK293 GAL4-hgDAF12 UAS-luciferase reporter, agonist luminescence; normalized to butyrate control; activation, % at 6.8 µM; 370,000 tested, 1.8% active; AID 687014, 2013;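 active = activation above a cutoff set at the mean of all screened compounds plus 3 SD, cut at about 10% in these data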;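 also: 0% = DMSO wells and 100% = sodium butyrate wells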
esBAF inh: Bmi1 luciferase reporter increase in mESCs, primary screen, esBAF inhibitor project, mouse ES cells, Bmi1 luciferase knock-in, single point; 24 h; 100% = twice the neutral-well signal; reporter increase, % at 12.5 µM; 350,000 tested, 2% active; AID 602393, 2012; in the data active = activation above about 40%;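 also: 0% = median of the plate's neutral control wells and 100% = double that signal; a rise in the Bmi1 reporter signal indicates esBAF inhibition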
Active calls of the source: *; . = no result shown; ! = not active in a repeat.

SMILES | hcDAF12 agonist | ssDAF-12 act | DAX1 StAR inh | Wnt bcat act | hgDAF-12 ag | esBAF inh
COC(=O)[C@@H]1[C@@H](CO)[C@@H]2Cn3c(ccc(C4=CCCCC4)c3=O)[C@H]1N2Cc1cccnc1 | . | . | . | . | . | -1
COc1ccc2c(c1)/C(=C/c1cnc[nH]1)C(=O)N2 | 4 | 1.1* | -3 | 13 | 0 | 52*
Cc1ccc2[nH]c(C)c(CCNCc3cccnc3)c2c1 | -1 | 1.0* | 0 | 1 | -1 | 2
O=C(Cc1ccccc1)N1C[C@@H]2[C@H](c3ccccc31)[C@H](CO)N2Cc1ccccc1 | . | . | . | . | . | -3
O=C1NC(=O)N(CCC2=CCCCC2)C(=O)/C1=C/c1cccs1 | 1 | 1.7* | 0 | 4 | 1 | .
COc1ccc(C(=O)C2CCCN(CC3CCCCC3)C2)cc1OC (stereo unspecified) | 2 | -1 | 3.9* | -2 | 4 | -9
CC(C)C1C(C#N)=C(N)Oc2c1c(=O)oc1ccccc21 (stereo unspecified) | 0 | -1 | 4.0* | 0 | -2 | 1
c1ccc2c(CNC3CCCCCC3)c[nH]c2c1 | 5.7* | 0 | 0 | . | 0 | .
c1ccc(CN2CCc3nc4ccccc4cc3C2)cc1 | 1 | -1 | 0 | 19 | 12* | 53*
COC(=O)[C@@H]1[C@@H](CO)[C@@H]2Cn3c(ccc(/C=C/c4ccccc4)c3=O)[C@H]1N2C(=O)C1CCC1 | . | . | . | . | . | -1
Cc1cc(C(=O)OCC(=O)Nc2ccccc2F)c(C)n1C1CC1 | 0 | -1 | 2 | 9 | 10 | 57*
O=C1NC(=S)NC(=O)C1=Cc1ccc(OCc2ccccc2)cc1 | 3 | 0 | -2 | 6 | 5 | 44*
COc1cccc(-n2c(=S)[nH]c3ccccc3c2=O)c1 | 3 | -2 | -1 | . | 0 | .
CCCNC(=O)N1[C@@H]2c3ccc(-c4ccccc4OC)c(=O)n3C[C@H]1[C@H](CO)[C@H]2C(=O)O | . | . | . | . | . | -7
O=[N+]([O-])c1ccccc1CNCCc1ccc(F)cc1 | 1 | 0 | 1 | . | 4 | 41*
O=C1NC(=O)N(CCC2=CCCCC2)C(=O)/C1=C/c1ccc(O)cc1 | 0 | -1 | 0 | -5 | -1 | 0
Cc1ccc(-c2nn(Cc3ccccc3)cc2C=O)cc1C | -3 | -2 | 1 | 9 | 2 | 88*
COC(=O)[C@@H]1[C@@H](CO)[C@@H]2Cn3c(ccc(-c4ccccc4F)c3=O)[C@H]1N2Cc1ccccc1 | . | . | . | . | . | -4
CNCCc1c[nH]c2ccccc12 | . | . | . | . | . | -3
O=C(Nc1nccs1)c1c(O)c2c(n(Cc3ccco3)c1=O)CCCC2 | 5 | 1.3* | 0 | -3 | 1 | .
CC(=O)c1ccc(-c2ccccc2)cc1 | 1 | -1 | 1 | 15 | 4 | 34*
CCCNC(=O)N1[C@@H]2c3ccc(-c4ccccc4OC)c(=O)n3C[C@H]1[C@H](CO)[C@H]2C(=O)OC | . | . | . | . | . | -4
O=[N+]([O-])c1ccccc1CNCCc1c[nH]c2ccccc12 | 1 | -1 | 0 | 1 | 1 | -2
O=C(O)Cn1cc(/C=C2\C(=O)NC(=O)N(Cc3ccco3)C2=O)c2ccccc21 | 2 | 0 | 1 | 0 | -2 | -13
O=C(O)Cn1cc(/C=C2\C(=O)NC(=O)N(c3ccc(Br)cc3)C2=O)c2ccccc21 | 5.6* | 1.2* | 0 | 0 | 3 | 0
SMILES | hcDAF12 agonist | ssDAF-12 act | DAX1 StAR inh | Wnt bcat act | hgDAF-12 ag | esBAF inh
Cc1ccc(N2C(=O)NC(=O)/C(=C\c3cn(CC(=O)O)c4ccccc34)C2=O)cc1 | 4 | 1.4* | 0 | -2 | 2 | 0
C[C@]12CC[C@H]3[C@@H](CCC4=CC(=O)CC[C@@]43C)[C@@H]1CC[C@@H]2O | -2 | -2 | 0 | 33*! | -1 | 5
CC(Cc1ccccc1)NC(=O)NC(C)Cc1ccccc1 (stereo unspecified) | 2 | 0 | 2 | . | 13* | 29
O=C(Cc1cccnc1)N1CCCCN2[C@H](CO)[C@H](c3ccc(C#CC4(O)CCCC4)cc3)[C@H]2C1 | . | . | . | . | . | 5
CCCN1[C@@H]2Cn3c(cccc3=O)[C@H]1[C@@H](C(=O)N(C)C)[C@@H]2CO | . | . | . | . | . | 0
O=C(O)[C@@H]1[C@@H](CO)[C@@H]2Cn3c(ccc(-c4ccncc4)c3=O)[C@H]1N2C(=O)C1CCCCC1 | . | . | . | . | . | 0
CCCC(C)C1C(C#N)=C(N)Oc2c1c(=O)oc1ccccc21 (stereo unspecified) | -1 | -1 | 0 | -2 | -1 | 0
CN1CC(C(=O)c2ccccc2)C(C(=O)c2ccccc2)C1 (stereo unspecified) | 4 | 0 | 3 | 2 | 9 | 57*
CCCCn1c(O)c(C(=O)/C=C/c2c[nH]c3ccccc23)c(=O)[nH]c1=O | 6.0* | -1 | 0 | -2 | -2 | .
COC(=O)[C@H]1[C@H](CO)[C@H]2Cn3c(ccc(-c4cccc(F)c4)c3=O)[C@@H]1N2C(=O)CC1CC1 | . | . | . | . | . | 2
CN1CC(C(=O)c2ccc(F)cc2)C(c2ccc(F)cc2)C1 (stereo unspecified) | 4 | -1 | 0 | 5 | 0 | 1
CCCCCn1c(=O)c(C(=O)Nc2ccccc2)c(O)c2ccccc21 | 7.8* | 0 | 0 | 4 | 0 | 27
CC(=O)Nc1ccc(S(=O)(=O)N2Cc3cnnn3-c3ccccc3C2C#N)cc1 (stereo unspecified) | 0 | -1 | 3.7* | -2 | 2 | 3
CCC(C)C1NC(=O)C2CCCN2C(=O)C(CC(C)C)OC(=O)CCNC(=O)C(C)N(C)C(=O)C(C(C)C)N(C)C1=O (stereo unspecified) | -2 | -1 | 3.7* | -8 | -9 | .
O=C1CN=C(c2cc([N+](=O)[O-])ccc2Cl)c2cc([N+](=O)[O-])ccc2N1 | 0 | -1 | -1 | 47* | 1 | 1
Cn1cc(C=C2C(=O)NC(=O)NC2=O)c2ccccc21 | 5 | 0 | 0 | -2 | 0 | -6
CNC(=O)c1cccn(Cc2ccc(C(F)(F)F)cc2)c1=O | 0 | 2.4* | -1 | 24 | -4 | -1

Source: PubChem BioAssay (several laboratories)
